Among the data in PubChem BioAssay AID949 (Emory University Molecular Libraries Screening Center, 2007) are dose-response slope and OD recovery values, retold here.

Each structure is given as a SMILES string. Some of the results follow. The source made the active and inactive calls.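 The calls were made as follows: active = yeast growth recovered at 30 hours, either rising with dose fitted slope above 0.001 or with average optical density gain above 0.07 (some results past the limit were not filed as active); inactive = growth falling with dose or no effect.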

The experiment can be described thus: SDO1-depleted yeast growth rescue, concentration-response, diseases of bone marrow failure, JHY4D, OD600 (AID 949).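 As to OD recovery: gain in OD600 from 0 h to 30 h averaged across all seven doses.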 As to conditions: S. cerevisiae JHY4D (SDO1-depleted) growth rescue, OD600, 30 h, efflux-deficient strain, SNQ2 and PDR5 mutated; OD recovery: stronger effect = higher value; dose-response slope: measured here: 30 h OD slope vs dose.
In the case of `COc1ccc(-c2nnco2)cc1OC`, the dose-response slope came to 0.000454 and the OD recovery is 0.0477 (inactive).
Turning to `CN(C)c1ccc(Nc2c3c4c(cccc4n(C)c2=O)C(=O)c2ccccc2-3)cc1`, the dose-response slope was -0.000458 and the OD recovery was 0.0269 (inactive).
Take `COc1ccc(OCC(=O)NNC(=O)c2ccc(-c3ccccc3)cc2)cc1`: the OD recovery was 0.0649 (inactive) and the dose-response slope is -0.000252.
In the case of `O=S(=O)(/N=C(/Nc1ccccn1)c1ccccc1)c1ccc(Cl)cc1`, the OD recovery is 0.0469 (inactive) and the dose-response slope was determined as 0.000638.
As to `CCOc1cccc2c1OC1(CCCCC1)N1N=C(c3cccnc3)CC21` (configuration not stated), the OD recovery is 0.0606 (inactive) and the dose-response slope was -0.000222.
Regarding `COc1ccc(/C(C)=N/NC(=O)CCC(=O)Nc2ccc(Cl)cc2Cl)c(OC)c1`, the OD recovery was 0.11 (active) and the dose-response slope amounted to 0.000741.
In the case of `COc1cc(OC)nc(S(C)(=O)=O)n1`, the OD recovery is 0.0647 (inactive) and the dose-response slope is 0.000101.
Take `CC(C)OC(=O)c1c(NC(=O)c2ccco2)sc2c1CCCC2`: the OD recovery is 0.0368 (inactive) and the dose-response slope came out at 0.000949.
Consider `CS(=O)(=O)Nc1ccc(C(=O)N2CCCC2)cc1`, for which the OD recovery was 0.0956 (active) and the dose-response slope is 0.000226.
The matching figures for `O=C(CSc1nc(-c2ccco2)cc(C(F)(F)F)n1)NCc1cccs1`: 0.072 (active) and 0.00107.
The matching figures for `Cc1oc2nc(SCC(=O)NCc3cccnc3)nc(N)c2c1C`: 0.0937 (active) and 0.000887.
For `CC(=O)Nc1ccc(S(=O)(=O)NCCc2ccccc2)cc1`, the OD recovery is 0.0591 (inactive) and the dose-response slope was 0.00092.
The matching figures for `COc1cccc(-c2nnc(NC(=O)c3ccc(S(=O)(=O)N(CC(C)C)CC(C)C)cc3)o2)c1`: 0.0821 (active) and -0.000585.
As for `O=C(COC(=O)/C=C/c1cccc(Cl)c1)NCCc1ccccc1`, the dose-response slope is -0.000894 and the OD recovery is 0.091 (active).
Consider `Cc1[nH]c2ccccc2c1C(=O)CSCC(=O)O`, for which the dose-response slope was -0.000672 and the OD recovery is 0.11 (active).
As to `COc1ccc(CNC(=O)c2c(C)cc(=O)oc2C)cc1OC`, the OD recovery was 0.0773 (active) and the dose-response slope stood at 0.000182.
